Reference: the supplement of paper PMC11732987, “Enantioselective OTUD7B fragment discovery through chemoproteomics screening and high-throughput optimisation” (Communications Chemistry, 2025)

How the values were obtained:
Test in all cases: log2 ratio of Biotin-Ahx-Ub-VS probe labelling (fragment/DMSO); higher = less target engagement (more negative = stronger competition), active = hit call of the paper (q ≤ 0.05, log2 ratio ≤ -1)
Details in all cases: compound concentration: 200 uM; treatment time: 3 h
USP9X = USP9X (UniProt Q93008)
Chain of USP9X (Q93008 whole entry, the tested form may be a part): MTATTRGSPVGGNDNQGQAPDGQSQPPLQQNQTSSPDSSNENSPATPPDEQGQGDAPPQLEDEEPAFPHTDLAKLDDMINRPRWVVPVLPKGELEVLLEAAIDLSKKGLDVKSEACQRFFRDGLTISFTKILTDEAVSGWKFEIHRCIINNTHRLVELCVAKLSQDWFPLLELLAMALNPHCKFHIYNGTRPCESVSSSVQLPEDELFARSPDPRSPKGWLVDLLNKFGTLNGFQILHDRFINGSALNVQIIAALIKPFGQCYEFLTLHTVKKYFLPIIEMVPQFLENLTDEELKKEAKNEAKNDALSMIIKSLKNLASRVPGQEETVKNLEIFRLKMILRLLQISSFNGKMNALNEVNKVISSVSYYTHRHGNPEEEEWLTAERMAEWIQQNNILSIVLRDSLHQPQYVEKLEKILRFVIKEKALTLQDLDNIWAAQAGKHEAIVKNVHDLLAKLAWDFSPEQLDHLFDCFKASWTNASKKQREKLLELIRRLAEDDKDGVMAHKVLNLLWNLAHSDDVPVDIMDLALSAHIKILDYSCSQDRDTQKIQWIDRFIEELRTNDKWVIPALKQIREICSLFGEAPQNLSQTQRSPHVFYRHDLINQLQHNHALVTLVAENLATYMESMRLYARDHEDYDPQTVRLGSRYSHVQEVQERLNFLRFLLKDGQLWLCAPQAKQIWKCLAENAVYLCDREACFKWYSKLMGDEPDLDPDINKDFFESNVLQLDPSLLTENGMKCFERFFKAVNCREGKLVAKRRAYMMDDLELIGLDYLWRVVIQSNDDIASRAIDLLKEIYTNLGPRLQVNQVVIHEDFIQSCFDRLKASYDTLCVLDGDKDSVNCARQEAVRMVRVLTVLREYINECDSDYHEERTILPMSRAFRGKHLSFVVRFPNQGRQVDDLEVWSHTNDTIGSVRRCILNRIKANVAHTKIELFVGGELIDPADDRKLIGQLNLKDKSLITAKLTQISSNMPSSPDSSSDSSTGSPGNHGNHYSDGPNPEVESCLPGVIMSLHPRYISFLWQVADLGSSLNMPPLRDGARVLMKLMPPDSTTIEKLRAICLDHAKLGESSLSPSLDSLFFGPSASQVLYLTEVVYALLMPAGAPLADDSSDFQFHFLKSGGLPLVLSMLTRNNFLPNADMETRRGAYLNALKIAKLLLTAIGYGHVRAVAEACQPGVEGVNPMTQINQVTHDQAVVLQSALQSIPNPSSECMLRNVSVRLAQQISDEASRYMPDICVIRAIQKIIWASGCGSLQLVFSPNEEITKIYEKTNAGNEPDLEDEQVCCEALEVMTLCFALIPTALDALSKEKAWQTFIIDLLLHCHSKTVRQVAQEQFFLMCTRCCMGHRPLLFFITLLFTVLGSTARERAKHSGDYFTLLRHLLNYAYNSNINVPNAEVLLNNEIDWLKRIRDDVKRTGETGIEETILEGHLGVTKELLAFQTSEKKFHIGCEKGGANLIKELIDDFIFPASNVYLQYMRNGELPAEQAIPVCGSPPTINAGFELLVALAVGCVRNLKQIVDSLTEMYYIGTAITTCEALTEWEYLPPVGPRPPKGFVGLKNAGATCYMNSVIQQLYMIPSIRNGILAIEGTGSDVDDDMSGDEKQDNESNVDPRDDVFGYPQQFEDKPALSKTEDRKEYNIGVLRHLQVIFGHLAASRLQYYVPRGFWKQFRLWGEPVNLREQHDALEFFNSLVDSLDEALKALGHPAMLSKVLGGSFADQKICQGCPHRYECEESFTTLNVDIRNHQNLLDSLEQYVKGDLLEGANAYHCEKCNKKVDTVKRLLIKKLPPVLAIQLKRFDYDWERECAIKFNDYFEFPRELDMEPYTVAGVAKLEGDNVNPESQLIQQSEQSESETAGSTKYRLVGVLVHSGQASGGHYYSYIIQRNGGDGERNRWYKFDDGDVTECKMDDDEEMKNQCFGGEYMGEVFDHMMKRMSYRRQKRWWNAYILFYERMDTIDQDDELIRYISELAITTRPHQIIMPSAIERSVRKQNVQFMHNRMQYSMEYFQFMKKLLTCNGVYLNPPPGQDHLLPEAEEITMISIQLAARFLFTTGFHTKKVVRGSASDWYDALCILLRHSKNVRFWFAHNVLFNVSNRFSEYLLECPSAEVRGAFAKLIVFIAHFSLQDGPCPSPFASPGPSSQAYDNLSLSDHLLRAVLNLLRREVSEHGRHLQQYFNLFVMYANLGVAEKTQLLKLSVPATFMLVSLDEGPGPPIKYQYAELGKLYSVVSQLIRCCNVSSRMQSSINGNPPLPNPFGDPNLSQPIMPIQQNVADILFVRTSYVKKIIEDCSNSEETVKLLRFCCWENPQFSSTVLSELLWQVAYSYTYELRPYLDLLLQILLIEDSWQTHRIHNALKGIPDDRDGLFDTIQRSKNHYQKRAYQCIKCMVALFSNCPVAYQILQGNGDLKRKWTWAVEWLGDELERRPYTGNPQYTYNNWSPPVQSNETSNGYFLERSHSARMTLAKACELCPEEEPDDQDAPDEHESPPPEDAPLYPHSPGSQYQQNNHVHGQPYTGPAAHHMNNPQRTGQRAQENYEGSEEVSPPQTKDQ
Summary of the method: (§1)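 Using Biotin-Ahx-Ub-VS at 0.5 µM final for 1 h, DUBs were labelled in HEK293T lysate (495 µg per sample) that had first been treated in triplicate with fragment at 200 µM or vehicle for 3 h. NeutrAvidin enrichment, LysC and trypsin digestion and diaPASEF LC-MS/MS followed. Spectronaut label-free quantities were global-median-normalised. Values are average log2 fragment/vehicle ratios by unpaired t-test, using proteins with ≥2 unique peptides.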

UniProt O00487 = target: UniProt O00487
Summary of the method: as §1

UniProt O00507 = target: UniProt O00507
Chain of UniProt O00507 (O00507 whole entry): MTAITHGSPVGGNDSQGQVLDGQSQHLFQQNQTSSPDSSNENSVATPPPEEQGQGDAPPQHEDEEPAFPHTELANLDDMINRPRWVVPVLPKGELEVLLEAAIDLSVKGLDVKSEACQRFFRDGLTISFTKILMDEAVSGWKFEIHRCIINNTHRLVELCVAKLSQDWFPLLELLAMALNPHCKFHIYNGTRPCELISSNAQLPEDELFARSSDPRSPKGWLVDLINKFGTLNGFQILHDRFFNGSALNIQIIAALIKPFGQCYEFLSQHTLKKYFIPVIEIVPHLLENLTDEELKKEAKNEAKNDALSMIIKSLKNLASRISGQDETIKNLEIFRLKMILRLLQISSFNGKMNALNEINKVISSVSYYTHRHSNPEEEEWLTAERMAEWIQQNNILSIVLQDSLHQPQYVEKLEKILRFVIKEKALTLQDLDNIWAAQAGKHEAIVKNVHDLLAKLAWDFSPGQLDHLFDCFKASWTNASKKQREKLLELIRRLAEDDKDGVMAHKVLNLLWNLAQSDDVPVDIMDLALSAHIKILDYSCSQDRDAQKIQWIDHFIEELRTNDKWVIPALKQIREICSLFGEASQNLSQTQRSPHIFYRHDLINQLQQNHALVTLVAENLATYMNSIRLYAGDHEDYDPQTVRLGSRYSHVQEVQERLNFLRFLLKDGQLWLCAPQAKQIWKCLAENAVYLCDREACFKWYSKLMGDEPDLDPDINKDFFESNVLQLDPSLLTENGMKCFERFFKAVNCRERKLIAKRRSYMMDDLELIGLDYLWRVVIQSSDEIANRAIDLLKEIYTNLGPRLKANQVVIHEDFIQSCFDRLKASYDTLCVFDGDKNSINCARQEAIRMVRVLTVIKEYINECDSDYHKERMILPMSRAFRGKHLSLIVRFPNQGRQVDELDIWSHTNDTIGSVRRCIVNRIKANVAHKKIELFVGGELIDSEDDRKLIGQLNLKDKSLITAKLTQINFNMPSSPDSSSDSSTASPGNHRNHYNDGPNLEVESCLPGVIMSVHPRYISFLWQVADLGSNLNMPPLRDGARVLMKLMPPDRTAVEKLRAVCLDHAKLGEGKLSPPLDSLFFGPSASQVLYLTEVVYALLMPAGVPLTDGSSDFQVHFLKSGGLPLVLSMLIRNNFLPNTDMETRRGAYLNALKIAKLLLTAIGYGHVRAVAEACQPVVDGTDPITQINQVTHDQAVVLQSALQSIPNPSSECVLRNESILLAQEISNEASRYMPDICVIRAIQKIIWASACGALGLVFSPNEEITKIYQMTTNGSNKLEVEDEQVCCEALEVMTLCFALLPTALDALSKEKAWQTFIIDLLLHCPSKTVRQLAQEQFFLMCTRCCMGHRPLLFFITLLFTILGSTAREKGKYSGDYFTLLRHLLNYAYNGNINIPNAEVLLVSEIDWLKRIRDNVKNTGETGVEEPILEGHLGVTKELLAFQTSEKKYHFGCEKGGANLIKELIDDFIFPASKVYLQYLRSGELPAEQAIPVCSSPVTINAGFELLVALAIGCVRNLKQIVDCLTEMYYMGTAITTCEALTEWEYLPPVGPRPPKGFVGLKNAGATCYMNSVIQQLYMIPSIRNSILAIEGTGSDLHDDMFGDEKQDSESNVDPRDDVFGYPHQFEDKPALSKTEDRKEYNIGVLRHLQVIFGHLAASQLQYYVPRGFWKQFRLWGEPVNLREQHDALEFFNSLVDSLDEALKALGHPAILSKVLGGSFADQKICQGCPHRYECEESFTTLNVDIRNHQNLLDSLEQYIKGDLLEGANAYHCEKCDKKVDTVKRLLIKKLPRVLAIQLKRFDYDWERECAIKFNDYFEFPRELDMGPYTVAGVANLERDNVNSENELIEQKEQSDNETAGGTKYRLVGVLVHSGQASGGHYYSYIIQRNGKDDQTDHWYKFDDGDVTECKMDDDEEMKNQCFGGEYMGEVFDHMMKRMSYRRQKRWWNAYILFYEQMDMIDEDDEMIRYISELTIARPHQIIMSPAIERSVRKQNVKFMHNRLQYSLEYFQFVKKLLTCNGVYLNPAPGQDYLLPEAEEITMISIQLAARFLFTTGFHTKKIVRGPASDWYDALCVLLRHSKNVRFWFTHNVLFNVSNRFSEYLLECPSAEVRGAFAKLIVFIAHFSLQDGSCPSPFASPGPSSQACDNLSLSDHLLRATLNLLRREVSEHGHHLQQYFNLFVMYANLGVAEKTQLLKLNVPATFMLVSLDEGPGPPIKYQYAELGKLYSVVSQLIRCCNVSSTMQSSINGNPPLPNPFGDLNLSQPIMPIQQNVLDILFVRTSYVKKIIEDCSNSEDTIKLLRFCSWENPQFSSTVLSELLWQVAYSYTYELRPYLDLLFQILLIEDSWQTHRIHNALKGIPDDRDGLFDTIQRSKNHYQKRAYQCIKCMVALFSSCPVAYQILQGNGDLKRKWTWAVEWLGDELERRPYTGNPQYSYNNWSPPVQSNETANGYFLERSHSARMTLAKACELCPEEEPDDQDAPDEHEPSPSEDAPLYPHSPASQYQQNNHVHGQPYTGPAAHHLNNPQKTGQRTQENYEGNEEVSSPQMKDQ
Summary of the method: as §1

UniProt P51784 = target: UniProt P51784
Summary of the method: as §1

UniProt Q5T2D3 = target: T1, UniProt Q5T2D3
T1 sequence (whole entry): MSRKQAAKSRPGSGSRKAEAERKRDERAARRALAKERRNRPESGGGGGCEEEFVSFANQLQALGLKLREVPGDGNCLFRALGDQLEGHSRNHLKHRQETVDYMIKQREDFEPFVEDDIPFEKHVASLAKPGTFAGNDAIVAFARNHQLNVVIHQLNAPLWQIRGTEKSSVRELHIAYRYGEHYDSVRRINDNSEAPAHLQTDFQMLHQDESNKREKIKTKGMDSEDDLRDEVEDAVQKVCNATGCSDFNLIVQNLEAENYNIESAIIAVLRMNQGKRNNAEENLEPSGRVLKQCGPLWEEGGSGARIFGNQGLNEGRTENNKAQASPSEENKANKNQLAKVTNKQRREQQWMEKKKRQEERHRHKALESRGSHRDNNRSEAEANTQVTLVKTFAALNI
Summary of the method: as §1

UniProt Q8TE49 = target: T2, UniProt Q8TE49
T2 sequence (whole entry): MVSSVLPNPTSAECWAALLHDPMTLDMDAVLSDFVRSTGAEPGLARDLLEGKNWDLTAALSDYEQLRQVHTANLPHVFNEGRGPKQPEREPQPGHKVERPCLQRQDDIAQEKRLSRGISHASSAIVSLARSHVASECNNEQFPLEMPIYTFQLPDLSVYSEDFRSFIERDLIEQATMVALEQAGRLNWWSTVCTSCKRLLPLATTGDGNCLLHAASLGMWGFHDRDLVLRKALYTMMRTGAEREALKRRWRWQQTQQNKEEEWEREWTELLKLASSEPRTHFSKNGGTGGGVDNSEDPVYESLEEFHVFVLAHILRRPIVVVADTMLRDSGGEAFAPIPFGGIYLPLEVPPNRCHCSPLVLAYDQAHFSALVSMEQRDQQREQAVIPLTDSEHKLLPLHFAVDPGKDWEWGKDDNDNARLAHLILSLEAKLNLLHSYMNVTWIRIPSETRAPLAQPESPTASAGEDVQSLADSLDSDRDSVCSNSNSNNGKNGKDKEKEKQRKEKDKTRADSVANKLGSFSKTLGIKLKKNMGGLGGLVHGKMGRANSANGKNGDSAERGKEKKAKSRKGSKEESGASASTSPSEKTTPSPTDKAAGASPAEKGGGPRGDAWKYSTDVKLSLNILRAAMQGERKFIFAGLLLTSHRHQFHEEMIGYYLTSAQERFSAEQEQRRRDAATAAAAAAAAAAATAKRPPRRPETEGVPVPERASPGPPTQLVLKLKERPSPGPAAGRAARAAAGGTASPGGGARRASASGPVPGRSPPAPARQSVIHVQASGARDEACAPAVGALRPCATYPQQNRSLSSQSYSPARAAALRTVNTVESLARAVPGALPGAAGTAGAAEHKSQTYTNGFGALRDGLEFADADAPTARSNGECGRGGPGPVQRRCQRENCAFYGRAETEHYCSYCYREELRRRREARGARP
Summary of the method: as §1

UniProt Q9P2H5 = target: T3, UniProt Q9P2H5
T3 sequence (whole entry): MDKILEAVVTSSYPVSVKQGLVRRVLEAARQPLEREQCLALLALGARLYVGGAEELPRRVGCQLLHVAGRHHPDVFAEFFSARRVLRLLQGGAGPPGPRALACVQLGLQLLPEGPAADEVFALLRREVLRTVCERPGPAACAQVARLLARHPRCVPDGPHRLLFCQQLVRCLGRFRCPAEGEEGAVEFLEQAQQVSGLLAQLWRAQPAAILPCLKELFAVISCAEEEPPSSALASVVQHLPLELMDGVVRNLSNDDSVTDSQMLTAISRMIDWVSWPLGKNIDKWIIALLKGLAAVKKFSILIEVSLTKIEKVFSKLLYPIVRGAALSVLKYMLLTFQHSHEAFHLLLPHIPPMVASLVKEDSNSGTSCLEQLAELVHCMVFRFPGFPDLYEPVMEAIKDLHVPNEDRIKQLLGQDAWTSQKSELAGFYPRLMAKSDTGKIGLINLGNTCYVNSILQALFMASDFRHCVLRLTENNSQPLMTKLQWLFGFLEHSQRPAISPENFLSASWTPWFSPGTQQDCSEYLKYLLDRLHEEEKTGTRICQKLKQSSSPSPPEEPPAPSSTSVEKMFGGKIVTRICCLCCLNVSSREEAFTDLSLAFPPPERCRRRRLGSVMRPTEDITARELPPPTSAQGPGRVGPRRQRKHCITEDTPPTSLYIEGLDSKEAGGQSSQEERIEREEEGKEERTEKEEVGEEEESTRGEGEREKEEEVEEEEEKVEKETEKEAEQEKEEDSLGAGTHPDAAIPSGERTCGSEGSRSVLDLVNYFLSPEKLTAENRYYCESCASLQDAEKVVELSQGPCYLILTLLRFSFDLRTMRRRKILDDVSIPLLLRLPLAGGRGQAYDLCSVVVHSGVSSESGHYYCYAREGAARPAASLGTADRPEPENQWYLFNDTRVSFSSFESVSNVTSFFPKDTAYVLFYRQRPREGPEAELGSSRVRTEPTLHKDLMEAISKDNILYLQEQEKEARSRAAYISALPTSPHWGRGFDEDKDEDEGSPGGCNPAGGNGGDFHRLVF
Summary of the method: as §1

UniProt Q9UGI0 = target: T4, UniProt Q9UGI0
T4 sequence (whole entry): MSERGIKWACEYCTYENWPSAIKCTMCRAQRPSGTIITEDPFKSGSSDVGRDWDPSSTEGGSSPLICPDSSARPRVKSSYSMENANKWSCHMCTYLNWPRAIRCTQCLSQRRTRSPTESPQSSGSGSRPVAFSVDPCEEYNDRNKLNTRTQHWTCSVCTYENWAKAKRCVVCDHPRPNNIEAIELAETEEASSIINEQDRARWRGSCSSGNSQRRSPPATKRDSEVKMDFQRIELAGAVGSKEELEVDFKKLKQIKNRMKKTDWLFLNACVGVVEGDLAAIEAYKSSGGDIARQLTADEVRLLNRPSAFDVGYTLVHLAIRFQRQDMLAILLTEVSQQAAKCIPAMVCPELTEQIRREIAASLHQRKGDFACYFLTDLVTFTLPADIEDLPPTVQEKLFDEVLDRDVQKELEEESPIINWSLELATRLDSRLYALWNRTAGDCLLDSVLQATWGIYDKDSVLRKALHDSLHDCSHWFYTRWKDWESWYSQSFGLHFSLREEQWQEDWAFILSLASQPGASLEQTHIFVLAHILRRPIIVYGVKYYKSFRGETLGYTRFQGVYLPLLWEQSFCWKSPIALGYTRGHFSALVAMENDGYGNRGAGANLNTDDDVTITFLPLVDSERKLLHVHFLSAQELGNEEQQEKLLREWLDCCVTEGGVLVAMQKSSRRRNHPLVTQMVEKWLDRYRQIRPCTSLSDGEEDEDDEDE
Summary of the method: as §1

YOD1 = target: T5, YOD1 (UniProt Q5VVQ6)
T5 sequence (whole entry): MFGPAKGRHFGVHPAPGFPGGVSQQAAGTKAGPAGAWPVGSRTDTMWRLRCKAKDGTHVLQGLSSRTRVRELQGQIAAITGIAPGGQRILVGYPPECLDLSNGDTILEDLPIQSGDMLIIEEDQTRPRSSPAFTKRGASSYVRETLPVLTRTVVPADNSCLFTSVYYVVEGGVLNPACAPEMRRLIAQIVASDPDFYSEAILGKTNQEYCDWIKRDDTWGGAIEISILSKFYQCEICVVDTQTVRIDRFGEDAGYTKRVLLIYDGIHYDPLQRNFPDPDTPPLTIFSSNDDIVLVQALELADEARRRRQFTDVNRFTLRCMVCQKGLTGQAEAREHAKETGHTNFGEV
Summary of the method: as §1

Measured: log2 ratio of Biotin-Ahx-Ub-VS probe labelling

Cc1nc(CC2CCN(C(=O)CCl)CC2)no1
inactive: USP9X -0.815 | UniProt O00487 -0.084 | UniProt O00507 -0.771 | UniProt P51784 -0.658 | UniProt Q5T2D3 -0.786 | UniProt Q9P2H5 -0.59 | UniProt Q9UGI0 -0.834 | YOD1 -0.679
active: UniProt Q8TE49 -1.04
